# PubChem BioAssay (NCATS)
# Records with an inconclusive call do not appear. Calls of active or inactive are those of the source. Unless noted, calls follow the shape of the full dose curve. Non-standard residues stand in square brackets, D forms with d. Residues, ends and D or L forms follow the SMILES beside them. *: point of attachment. Sta = CC(C)C[C@H](N)[C@@H](O)CC(=O)O; Isovaleryl = CC(C)CC(=O)*
# What was measured:
# [1] = qHTS drug screen for cell cycle checkpoint inhibitors in PARPi-resistant BRCA-mutant ovarian cancer cell lines. (AID 1963452); conditions: PEO1/OlaR viability, CellTiter-Glo luminescence, 96 h, stronger effect = lower value
# Procedure, shortened: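 PEO1, PEO4 and PEO1/OlaR ovarian cancer cells, 600 per well, exposed 96 h at 37C to a dilution series. Viability read by CellTiter-Glo luminescence, normalized to DMSO and empty wells; activity summarized as Z-AUC.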
# [2] = qHTS for identification of novel therapeutic agents for treatment of microphthalmiaassociated transcription factor (MiT) renal cell carcinoma (RCC) (AID 1963991); conditions: CellTiter-Glo, 48 h, stronger effect = lower value;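 also: curves scaled with 100% = DMSO viability and 0% = empty wells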
# Procedure, shortened: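 UOK109/UOK124/UOK145 (TFE3 fusions, three partners); 500 cells/well; MIPE v4.0, 1912 cpds, 11 conc.; 48 h, 37 C; CellTiter-Glo, 15 min RT; lum. Norm.: DMSO 100%, empty 0%.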
# [3] = molecular target: Nuclear receptor subfamily 1 group I member 2 (Homo sapiens) (UniProt O75469); experiment: Dual reporter qHTS for antagonist of Pregnane X Receptor (hPXR) against the NCATS DSHEA and TCM libraries: Luminescence Readout (AID 1920060; active = well fitted curve in the direction sought with a large enough effect; an effect the other way counts as inactive or inconclusive;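 also: HepG2 cells carrying hPXR luciferase reporter stimulated with rifampicin at 2 µM; 0% is about no effect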); conditions: hPXR dual reporter cells, luciferase luminescence, antagonist mode; series mostly up to 40 µM
# Procedure, shortened: (§1)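 HepG2 hPXR-Luc, 2000 cells/well, charcoal-stripped FBS medium; 5 h attach; RIF 2 uM final; 24 h 37C/5% CO2; CellTiter-Fluor 1 h, fluor 405/540; ONE-Glo 30 min RT, lum.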
# [4] = Dual reporter qHTS for antagonist of Pregnane X Receptor (hPXR) against the NCATS DSHEA and TCM libraries: Fluorescence Readout (AID 1920061; active = well fitted curve in the direction sought with a large enough effect; an effect the other way counts as inactive or inconclusive; also: 0% is about no effect); conditions: PXR dual reporter cells, antagonist mode; series mostly up to 40 µM
# Procedure, shortened: as §1
# [5] = qHTS profiling for inhibitors of Plasmodium falciparum proliferation (AID 504749; active = well fitted curve in the direction sought with a large enough effect; an effect the other way counts as inactive or inconclusive;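 also: 0% = DMSO vehicle and full inhibition = artemisinin control; nearly all actives have a fitted effect of over 60% in size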); conditions: P. falciparum in erythrocytes, SYBR Green DNA, 72 h, at 28.7 µM (top of the series)
# Procedure, shortened: (§2)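 P. falciparum-infected erythrocytes (0.3% parasitemia, 2.5% hematocrit final) were exposed to compounds for 72 h at 37 C in 5% CO2, then lysed with SYBR Green buffer overnight at room temperature; parasite DNA fluorescence was normalized to artemisinin and DMSO controls.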
# [6] = system: 3D7; experiment: as above; conditions: P. falciparum in erythrocytes, SYBR Green DNA, 72 h; series mostly up to 28.7 µM
# Procedure, shortened: as §2
# [7] = system: 7G8; experiment: as above; conditions: P. falciparum in erythrocytes, SYBR Green DNA, 72 h; series mostly up to 28.7 µM
# Procedure, shortened: as §2
# [8] = system: AA1029; experiment: as above; conditions: P. falciparum in erythrocytes, SYBR Green DNA, 72 h; series mostly up to 28.7 µM
# Procedure, shortened: as §2
# [9] = system: AS120; experiment: as above; conditions: P. falciparum in erythrocytes, SYBR Green DNA, 72 h; series mostly up to 28.7 µM
# Procedure, shortened: as §2
# [10] = system: ATS189; experiment: as above; conditions: P. falciparum in erythrocytes, SYBR Green DNA, 72 h; series mostly up to 28.7 µM
# Procedure, shortened: as §2
# [11] = measured here: PEO1 parental Z-AUC
# [12] = TFE3-RCC UOK109 viability, measured here: UOK109 Z-AUC
# [13] = TFE3-RCC viability, measured here: UOK124 Z-AUC
# [14] = TFE3-RCC viability, measured here: UOK145 Z-AUC
# Sequence of Nuclear receptor subfamily 1 group I member 2 (Homo sapiens) (O75469 whole entry, looked up): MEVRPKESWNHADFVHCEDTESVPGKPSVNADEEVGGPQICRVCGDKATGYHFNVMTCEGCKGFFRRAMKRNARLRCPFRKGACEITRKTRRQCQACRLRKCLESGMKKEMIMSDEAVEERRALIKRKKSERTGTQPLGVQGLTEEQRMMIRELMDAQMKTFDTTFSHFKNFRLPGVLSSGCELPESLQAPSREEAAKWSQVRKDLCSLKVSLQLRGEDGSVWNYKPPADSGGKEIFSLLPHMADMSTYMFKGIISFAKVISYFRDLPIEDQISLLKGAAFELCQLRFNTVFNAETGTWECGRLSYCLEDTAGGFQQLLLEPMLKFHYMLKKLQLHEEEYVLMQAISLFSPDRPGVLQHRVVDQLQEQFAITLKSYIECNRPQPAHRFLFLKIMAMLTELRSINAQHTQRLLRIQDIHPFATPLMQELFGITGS
smiles,measurement,setting,value
COc1cc(Nc2c(C#N)cnc3cc(OCCCN4CCN(C)CC4)c(OC)cc23)c(Cl)cc1Cl,Z-AUC,[1],0.106 (inactive)
same,Z-AUC,[1]; [11],0.26
same,Z-AUC,[1]; measured here: PEO4 Z-AUC,0.9
Cc1cccc(-c2[nH]ncc2-c2ccc3ncccc3n2)n1,Z-AUC,[1],-0.435 (inactive)
same,Z-AUC,[1]; [11],0.556
same,Z-AUC,[1]; measured here: PEO4 Z-AUC,0.305
Cc1ccc(S(=O)(=O)NC(=O)NN2CC3CCCC3C2)cc1 (stereo not given),Z-AUC,[1],1.31 (inactive)
same,Z-AUC,[1]; [11],0.956
same,Z-AUC,[1]; measured here: PEO4 Z-AUC,1.09
CC(=O)N1CCN(c2ccc(OC[C@H]3CO[C@](Cn4ccnc4)(c4ccc(Cl)cc4Cl)O3)cc2)CC1,Z-AUC,[1],0.477 (inactive)
same,Z-AUC,[1]; [11],0.452
same,Z-AUC,[1]; measured here: PEO4 Z-AUC,0.494
CC(C)c1ccc2c(c1)c(SC(C)(C)C)c(CC(C)(C)C(=O)O)n2Cc1ccc(Cl)cc1,Z-AUC,[1],1.24 (inactive)
same,Z-AUC,[1]; [11],0.791
same,Z-AUC,[1]; measured here: PEO4 Z-AUC,0.661
CN(C)c1ccc(O)c2c1C[C@H]1C[C@H]3[C@H](N(C)C)C(=O)C(C(N)=O)=C(O)[C@@]3(O)C(=O)C1=C2O,Z-AUC,[1],0.306 (inactive)
same,Z-AUC,[1]; [11],0.206
same,Z-AUC,[1]; measured here: PEO4 Z-AUC,0.369
Cc1cc(Cl)ccc1OCCCC(=O)NO,Z-AUC,[1],0.502 (inactive)
same,Z-AUC,[1]; [11],0.403
same,Z-AUC,[1]; measured here: PEO4 Z-AUC,0.182
O=c1c(O)c(-c2ccc(O)cc2O)oc2cc(O)cc(O)c12,Z-AUC,[1],1.32 (inactive)
same,Z-AUC,[1]; [11],1.13
same,Z-AUC,[1]; measured here: PEO4 Z-AUC,1.21
same,z-score,[2]; [12],0.0602
same,z-score,[2]; [13],0.591
same,z-score,[2]; [14],-0.0945
O=C(c1ccccc1)c1ccc2n1CCC2C(=O)O (stereo not given),Z-AUC,[1],1.02 (inactive)
same,Z-AUC,[1]; [11],0.719
same,Z-AUC,[1]; measured here: PEO4 Z-AUC,0.897
Oc1ccc2ccccc2c1SSc1c(O)ccc2ccccc12,Z-AUC,[1],-0.118 (inactive)
same,Z-AUC,[1]; [11],0.665
same,Z-AUC,[1]; measured here: PEO4 Z-AUC,0.501
O=C(CCc1ccc(O)cc1)c1c(O)cc(O)cc1O,Z-AUC,[1],-0.868 (inactive)
same,Z-AUC,[1]; [11],-0.361
same,Z-AUC,[1]; measured here: PEO4 Z-AUC,-0.52
Nc1nc(N)c(N=O)c(OCC2CCCCC2)n1,Z-AUC,[1],-0.0306 (inactive)
same,Z-AUC,[1]; [11],0.757
same,Z-AUC,[1]; measured here: PEO4 Z-AUC,0.22
Cc1ccc(Nc2nccc(N(C)c3ccc4c(C)n(C)nc4c3)n2)cc1S(N)(=O)=O,Z-AUC,[1],1.07 (inactive)
same,Z-AUC,[1]; [11],0.627
same,Z-AUC,[1]; measured here: PEO4 Z-AUC,0.955
O=C(NOCC1CC1)c1ccc(F)c(F)c1Nc1ccc(I)cc1Cl,Z-AUC,[1],0.682 (inactive)
same,Z-AUC,[1]; [11],-0.295
same,Z-AUC,[1]; measured here: PEO4 Z-AUC,0.149
Clc1ccc(C(Cn2ccnc2)OCc2ccc(Sc3ccccc3)cc2)c(Cl)c1 (stereo not given),Z-AUC,[1],-1.08 (inactive)
same,Z-AUC,[1]; [11],-0.535
same,Z-AUC,[1]; measured here: PEO4 Z-AUC,-0.326
Nc1ncn([C@H]2C[C@H](O)[C@@H](CO)O2)c(=O)n1,Z-AUC,[1],1.63 (inactive)
same,Z-AUC,[1]; [11],-0.11
same,Z-AUC,[1]; measured here: PEO4 Z-AUC,-0.207
O=Nc1c(-c2c(O)[nH]c3cc(Br)ccc23)[nH]c2ccccc12,Z-AUC,[1],-0.607 (inactive)
same,Z-AUC,[1]; [11],-0.18
same,Z-AUC,[1]; measured here: PEO4 Z-AUC,-0.803
S=c1nc[nH]c2nc[nH]c12,Z-AUC,[1],-0.8 (inactive)
same,Z-AUC,[1]; [11],-0.506
same,Z-AUC,[1]; measured here: PEO4 Z-AUC,-0.594
C[C@H](Cc1ccc(O)c(O)c1)[C@@H](C)Cc1ccc(O)c(O)c1,Z-AUC,[1],1.18 (inactive)
same,Z-AUC,[1]; [11],0.707
same,Z-AUC,[1]; measured here: PEO4 Z-AUC,0.729
CCN(CC)C(=S)SSC(=S)N(CC)CC,Z-AUC,[1],0.318 (inactive)
same,Z-AUC,[1]; [11],0.214
same,Z-AUC,[1]; measured here: PEO4 Z-AUC,0.454
O=C1NC(=O)C(c2ccccc2[N+](=O)[O-])=C1Nc1ccc(O)c(Cl)c1,Z-AUC,[1],0.891 (inactive)
same,Z-AUC,[1]; [11],0.49
same,Z-AUC,[1]; measured here: PEO4 Z-AUC,0.349
Oc1ccc(-c2nc(-c3ccc(F)cc3)c(-c3ccncc3)[nH]2)cc1,Z-AUC,[1],1.12 (inactive)
same,Z-AUC,[1]; [11],-0.0618
same,Z-AUC,[1]; measured here: PEO4 Z-AUC,0.0892
NC(=NCc1ccccc1)NC(=O)c1nc(Cl)c(N)nc1N,Z-AUC,[1],-0.929 (inactive)
same,Z-AUC,[1]; [11],-0.393
same,Z-AUC,[1]; measured here: PEO4 Z-AUC,-0.0693
COc1ccccc1N1CCN(CCN(C(=O)C2CCCCC2)c2ccccn2)CC1,Z-AUC,[1],0.61 (inactive)
same,Z-AUC,[1]; [11],0.37
same,Z-AUC,[1]; measured here: PEO4 Z-AUC,0.876
Nc1nc(OCc2ccccc2)c2[nH]cnc2n1,Z-AUC,[1],0.131 (inactive)
same,Z-AUC,[1]; [11],0.393
same,Z-AUC,[1]; measured here: PEO4 Z-AUC,0.209
CCOC(=O)C1=C[C@@H](OC(CC)CC)[C@H](NC(C)=O)[C@@H](N)C1,Z-AUC,[1],0.109 (inactive)
same,Z-AUC,[1]; [11],0.666
same,Z-AUC,[1]; measured here: PEO4 Z-AUC,0.833
same,z-score,[2]; [12],0.372
same,z-score,[2]; [13],0.178
same,z-score,[2]; [14],0.414
Cc1cccc(CN2CCN(C(c3ccccc3)c3ccc(Cl)cc3)CC2)c1 (stereo not given),Z-AUC,[1],-1.46 (inactive)
same,Z-AUC,[1]; [11],-0.604
same,Z-AUC,[1]; measured here: PEO4 Z-AUC,-1
Cc1cc(O)c2c(c1)C(=O)c1cc(O)cc(O)c1C2=O,outcome,[3],inactive
same,outcome,[4],inactive
same,Z-AUC,[1],0.333 (inactive)
same,Z-AUC,[1]; [11],0.799
same,Z-AUC,[1]; measured here: PEO4 Z-AUC,0.55
COCCCN1CCC(NC(=O)c2cc(Cl)c(N)c3c2OCC3)CC1,Z-AUC,[1],1.78 (inactive)
same,Z-AUC,[1]; [11],1.56
same,Z-AUC,[1]; measured here: PEO4 Z-AUC,1.58
c1cnc2cc3c(cc2n1)C1CNCC3C1,Z-AUC,[1],-0.725 (inactive)
same,Z-AUC,[1]; [11],-0.804
same,Z-AUC,[1]; measured here: PEO4 Z-AUC,-0.403
same,z-score,[2]; [12],-0.0233
same,z-score,[2]; [13],0.674
same,z-score,[2]; [14],0.454
CCCS(=O)c1ccc2nc(NC(=O)OC)[nH]c2c1 (stereo not given),Z-AUC,[1],-0.279 (inactive)
same,Z-AUC,[1]; [11],-0.314
same,Z-AUC,[1]; measured here: PEO4 Z-AUC,0.468
CN(C)C(=O)[C@H](O)[C@H](Cc1ccccc1)NC(=O)c1cc2cc(Cl)ccc2[nH]1,Z-AUC,[1],-0.181 (inactive)
same,Z-AUC,[1]; [11],0.139
same,Z-AUC,[1]; measured here: PEO4 Z-AUC,-0.0271
Clc1ccc(C(Cn2ccnc2)OCc2c(Cl)cccc2Cl)c(Cl)c1 (stereo not given),Z-AUC,[1],0.975 (inactive)
same,Z-AUC,[1]; [11],0.252
same,Z-AUC,[1]; measured here: PEO4 Z-AUC,0.49
COc1cc2c(N3CCN(C(=O)Nc4ccc(OC(C)C)cc4)CC3)ncnc2cc1OCCCN1CCCCC1,Z-AUC,[1],1.04 (inactive)
same,Z-AUC,[1]; [11],0.804
same,Z-AUC,[1]; measured here: PEO4 Z-AUC,1.1
O=C(NCC1CCCCN1)c1cc(OCC(F)(F)F)ccc1OCC(F)(F)F (stereo not given),Z-AUC,[1],-0.39 (inactive)
same,Z-AUC,[1]; [11],-0.839
same,Z-AUC,[1]; measured here: PEO4 Z-AUC,-1.07
CC(C)CC(=O)N[C@H](C(=O)N[C@H](C(=O)N[C@@H](CC(C)C)[C@@H](O)CC(=O)N[C@@H](C)C(=O)N[C@@H](CC(C)C)[C@@H](O)CC(=O)O)C(C)C)C(C)C (Isovaleryl-VV[Sta]A[Sta]-OH),Z-AUC,[1],0.839 (inactive)
same,Z-AUC,[1]; [11],0.464
same,Z-AUC,[1]; measured here: PEO4 Z-AUC,0.507
same,z-score,[2]; [12],0.353
same,z-score,[2]; [13],0.618
same,z-score,[2]; [14],0.758
CCC1=C(C)CN(C(=O)NCCc2ccc(S(=O)(=O)NC(=O)NC3CCC(C)CC3)cc2)C1=O (stereo not given),Z-AUC,[1],-0.196 (inactive)
same,Z-AUC,[1]; [11],0.246
same,Z-AUC,[1]; measured here: PEO4 Z-AUC,0.144
same,z-score,[2]; [12],0.704
same,z-score,[2]; [13],0.513
same,z-score,[2]; [14],0.718
same,"activity, negative = inhibition",[5]; parasite line A,6.02% (inactive)
same,"activity, negative = inhibition",[5]; parasite line B,7.16% (inactive)
same,Potency,[6],inactive
same,Potency,[7],inactive
same,Potency,[8],inactive
same,Potency,[9],inactive
same,Potency,[10],inactive
